ChEMBL document CHEMBL3988442, “University of Dundee, Small-Polar-MMV Screening Library” (2021)
For some of these results: Potency and affinity values are given separately.

How the values were obtained:
Parameters in all cases: scale not given: direction of the effect not stated beside the values
[1] = molecular target: Protein translocase subunit SecA (Escherichia coli (strain K12)) (UniProt P10408); assay: Assay to Identify E. coli SecA ATPase Inhibitors; format: functional; conditions: 30 µM
Protein translocase subunit SecA (Escherichia coli (strain K12)), sequence (P10408 whole entry): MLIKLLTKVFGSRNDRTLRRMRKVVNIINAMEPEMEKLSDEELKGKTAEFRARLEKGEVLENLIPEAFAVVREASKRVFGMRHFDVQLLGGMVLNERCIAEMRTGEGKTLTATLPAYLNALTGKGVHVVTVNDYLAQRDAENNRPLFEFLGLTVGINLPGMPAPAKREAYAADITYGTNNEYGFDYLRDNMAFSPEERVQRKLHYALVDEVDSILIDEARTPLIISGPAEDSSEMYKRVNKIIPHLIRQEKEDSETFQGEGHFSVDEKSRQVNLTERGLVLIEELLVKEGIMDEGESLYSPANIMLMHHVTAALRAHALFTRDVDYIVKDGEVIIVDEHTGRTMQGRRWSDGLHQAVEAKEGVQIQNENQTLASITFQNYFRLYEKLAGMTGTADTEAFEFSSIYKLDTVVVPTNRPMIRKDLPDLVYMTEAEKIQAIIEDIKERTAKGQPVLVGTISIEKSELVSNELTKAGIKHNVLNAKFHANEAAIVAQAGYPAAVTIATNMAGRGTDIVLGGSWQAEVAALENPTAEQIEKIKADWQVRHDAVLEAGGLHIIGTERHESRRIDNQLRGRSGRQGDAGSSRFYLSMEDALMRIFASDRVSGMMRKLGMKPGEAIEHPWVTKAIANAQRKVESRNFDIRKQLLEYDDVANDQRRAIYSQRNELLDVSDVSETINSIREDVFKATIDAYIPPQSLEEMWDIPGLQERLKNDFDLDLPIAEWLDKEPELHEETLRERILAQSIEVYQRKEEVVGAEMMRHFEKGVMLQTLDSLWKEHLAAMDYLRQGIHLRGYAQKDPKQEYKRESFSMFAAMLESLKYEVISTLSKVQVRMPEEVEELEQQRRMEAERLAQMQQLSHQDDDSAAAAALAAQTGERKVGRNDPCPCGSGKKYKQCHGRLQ

[2] = molecular target: T1, Ubiquitin-activating enzyme e1, putative (Leishmania donovani (strain BPK282A1)) (UniProt E9BSI1); assay: Leishmania donovani Ubiquitin Activating Enzyme (LdE1); format: functional; conditions: 30 µM
T1 sequence (whole entry): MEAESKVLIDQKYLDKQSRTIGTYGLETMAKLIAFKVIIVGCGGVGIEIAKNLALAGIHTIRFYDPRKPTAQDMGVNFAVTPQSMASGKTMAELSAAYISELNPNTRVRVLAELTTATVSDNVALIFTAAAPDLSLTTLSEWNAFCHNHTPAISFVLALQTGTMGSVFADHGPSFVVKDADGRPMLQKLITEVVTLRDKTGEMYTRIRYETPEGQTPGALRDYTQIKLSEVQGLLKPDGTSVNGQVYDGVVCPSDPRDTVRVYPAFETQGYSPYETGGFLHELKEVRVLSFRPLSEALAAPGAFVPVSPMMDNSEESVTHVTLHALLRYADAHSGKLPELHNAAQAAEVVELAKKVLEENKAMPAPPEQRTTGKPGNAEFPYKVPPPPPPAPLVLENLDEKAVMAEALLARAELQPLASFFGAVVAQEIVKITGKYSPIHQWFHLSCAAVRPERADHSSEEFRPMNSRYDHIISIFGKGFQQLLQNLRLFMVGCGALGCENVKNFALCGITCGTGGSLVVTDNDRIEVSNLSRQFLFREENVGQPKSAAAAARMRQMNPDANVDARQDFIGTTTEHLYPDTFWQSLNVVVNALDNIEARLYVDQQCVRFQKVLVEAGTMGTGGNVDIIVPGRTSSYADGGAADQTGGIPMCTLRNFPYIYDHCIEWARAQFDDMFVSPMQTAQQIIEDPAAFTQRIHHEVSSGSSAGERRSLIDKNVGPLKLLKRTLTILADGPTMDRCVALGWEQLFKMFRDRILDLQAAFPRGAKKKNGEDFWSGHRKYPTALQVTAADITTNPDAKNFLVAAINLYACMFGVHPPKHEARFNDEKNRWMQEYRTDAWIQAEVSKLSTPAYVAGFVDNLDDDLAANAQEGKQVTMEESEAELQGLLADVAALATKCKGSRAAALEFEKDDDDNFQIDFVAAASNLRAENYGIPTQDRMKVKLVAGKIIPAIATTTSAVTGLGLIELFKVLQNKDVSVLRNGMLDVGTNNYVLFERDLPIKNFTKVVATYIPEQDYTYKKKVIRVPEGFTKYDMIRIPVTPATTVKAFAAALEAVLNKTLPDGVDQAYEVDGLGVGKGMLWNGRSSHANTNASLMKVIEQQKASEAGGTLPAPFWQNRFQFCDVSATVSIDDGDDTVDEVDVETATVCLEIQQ

[3] = molecular target: AMP-activated protein kinase, AMPK (Homo sapiens) (UniProt P54646+O43741+P54619+Q9UGJ0+Q9Y478+Q13131+Q9UGI9); assay: AMP-dependent Kinase enzyme assay. An in vitro enzyme assay that detects ADP turnover that is directly proportional to AMPK activity. This uses naive AMPK that is activated during the assay with MK-8722; format: functional; conditions: 30 µM
[4] = molecular target: Sialic acid-binding Ig-like lectin 9 (Homo sapiens) (UniProt Q9Y336); assay: Hs-Siglec9 ALPHAscreen SOP 20170721; conditions: 10 µM
Sialic acid-binding Ig-like lectin 9 (Homo sapiens), sequence (Q9Y336 whole entry): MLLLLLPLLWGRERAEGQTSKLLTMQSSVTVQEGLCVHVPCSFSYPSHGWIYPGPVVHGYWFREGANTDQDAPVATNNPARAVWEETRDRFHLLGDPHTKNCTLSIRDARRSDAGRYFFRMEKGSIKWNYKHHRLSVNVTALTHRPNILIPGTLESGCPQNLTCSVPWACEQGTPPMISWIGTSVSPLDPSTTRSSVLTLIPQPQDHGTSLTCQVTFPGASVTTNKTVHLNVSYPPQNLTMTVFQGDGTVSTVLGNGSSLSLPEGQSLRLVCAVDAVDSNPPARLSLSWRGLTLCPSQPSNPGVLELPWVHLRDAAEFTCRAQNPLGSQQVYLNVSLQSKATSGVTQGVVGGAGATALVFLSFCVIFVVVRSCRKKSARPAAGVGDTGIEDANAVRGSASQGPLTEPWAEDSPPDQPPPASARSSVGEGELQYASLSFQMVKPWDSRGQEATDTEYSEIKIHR

Trypanosoma cruzi = assay: Trypanosoma cruzi phosphomannomutase and mannose-1-phosphate guanylyltransferase assay; format: functional; conditions: 10 µM
[5] = molecular target: T2, Arginase-2, mitochondrial (Homo sapiens) (UniProt P78540); assay: in vitro enzyme assay to detect the production of urea directly proportional to the activity of Arginase II; format: functional; conditions: 33.3 µM; note: in the data most compounds retested in dose-response had high values
T2 sequence (whole entry): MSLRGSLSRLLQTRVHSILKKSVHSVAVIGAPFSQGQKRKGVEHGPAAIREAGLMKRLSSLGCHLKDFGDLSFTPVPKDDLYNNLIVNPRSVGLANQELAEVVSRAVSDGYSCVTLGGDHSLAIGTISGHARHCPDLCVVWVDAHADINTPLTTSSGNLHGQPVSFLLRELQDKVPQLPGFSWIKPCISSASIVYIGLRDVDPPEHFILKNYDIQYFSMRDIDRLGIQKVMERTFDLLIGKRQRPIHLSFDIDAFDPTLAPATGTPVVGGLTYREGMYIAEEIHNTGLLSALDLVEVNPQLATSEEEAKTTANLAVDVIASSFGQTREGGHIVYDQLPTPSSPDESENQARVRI

[6] = molecular target: T3, Proteasome subunit beta (Trypanosoma cruzi) (UniProt O96673); assay: Trypanosoma cruzi proteasome chymotrypsin-like activity (TcProtChymo) assay.; note: in the data most compounds retested in dose-response had high values; format: functional; conditions: 9.37 µM
T3 sequence (whole entry): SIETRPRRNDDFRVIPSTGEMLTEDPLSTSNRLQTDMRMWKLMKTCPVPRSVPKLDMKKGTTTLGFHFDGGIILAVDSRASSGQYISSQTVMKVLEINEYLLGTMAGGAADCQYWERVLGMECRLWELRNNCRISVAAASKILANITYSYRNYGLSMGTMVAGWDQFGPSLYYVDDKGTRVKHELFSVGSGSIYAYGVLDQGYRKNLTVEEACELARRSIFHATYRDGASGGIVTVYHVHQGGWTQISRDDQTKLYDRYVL

Homo sapiens = species: Homo sapiens; assay: To identify inhibition of the IFN signalling (Jak-Stat) pathway via expression of an eGFP reporter gene under the control of an IFN-stimulated response element (ISRE) containing MxA promoter.; format: functional; conditions: 30 µM
[7] = molecular target: T4, Tyrosyl-tRNA synthetase, putative (Trypanosoma cruzi (strain CL Brener)) (UniProt Q4DSP6); assay: Trypanosoma cruzi tyrosyl tRNA synthetase (TcYRS) _High Tyrosine SOP; format: functional; conditions: 30 µM; note: in the data most compounds retested in dose-response had high values
T4 sequence (whole entry): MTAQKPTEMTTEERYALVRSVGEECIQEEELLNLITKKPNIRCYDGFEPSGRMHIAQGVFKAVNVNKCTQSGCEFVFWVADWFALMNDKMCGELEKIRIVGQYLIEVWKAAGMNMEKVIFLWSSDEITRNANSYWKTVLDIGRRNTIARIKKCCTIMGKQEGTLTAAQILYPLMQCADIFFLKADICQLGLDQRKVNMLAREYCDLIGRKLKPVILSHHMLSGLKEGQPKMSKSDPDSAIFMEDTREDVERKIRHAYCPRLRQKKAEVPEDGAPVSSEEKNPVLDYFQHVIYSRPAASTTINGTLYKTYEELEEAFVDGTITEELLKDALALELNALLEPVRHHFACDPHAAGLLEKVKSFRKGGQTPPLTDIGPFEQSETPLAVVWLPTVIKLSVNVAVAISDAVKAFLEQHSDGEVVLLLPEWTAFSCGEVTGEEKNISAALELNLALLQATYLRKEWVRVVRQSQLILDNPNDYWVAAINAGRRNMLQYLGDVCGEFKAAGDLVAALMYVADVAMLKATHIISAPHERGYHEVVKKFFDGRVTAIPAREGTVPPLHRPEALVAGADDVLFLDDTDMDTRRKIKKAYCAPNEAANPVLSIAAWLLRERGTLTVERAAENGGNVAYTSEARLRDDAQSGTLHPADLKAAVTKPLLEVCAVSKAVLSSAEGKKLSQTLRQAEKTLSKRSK

[8] = molecular target: T4, Tyrosyl-tRNA synthetase, putative (Trypanosoma cruzi (strain CL Brener)); assay: Trypanosoma cruzi tyrosyl tRNA synthetase (TcYRS) SOP; format: functional; conditions: 30 µM
[9] = molecular target: Chromo domain-containing protein 1 (Saccharomyces cerevisiae (strain ATCC 204508 / S288c) (Baker's yeast)) (UniProt P32657); assay: ScCHD-1 Enzyme Inhibition Assay; format: functional; conditions: 30 µM; note: in the data most compounds retested in dose-response had high values
Chromo domain-containing protein 1 (Saccharomyces cerevisiae (strain ATCC 204508 / S288c) (Baker's yeast)), sequence (P32657 whole entry, the tested form may be a part): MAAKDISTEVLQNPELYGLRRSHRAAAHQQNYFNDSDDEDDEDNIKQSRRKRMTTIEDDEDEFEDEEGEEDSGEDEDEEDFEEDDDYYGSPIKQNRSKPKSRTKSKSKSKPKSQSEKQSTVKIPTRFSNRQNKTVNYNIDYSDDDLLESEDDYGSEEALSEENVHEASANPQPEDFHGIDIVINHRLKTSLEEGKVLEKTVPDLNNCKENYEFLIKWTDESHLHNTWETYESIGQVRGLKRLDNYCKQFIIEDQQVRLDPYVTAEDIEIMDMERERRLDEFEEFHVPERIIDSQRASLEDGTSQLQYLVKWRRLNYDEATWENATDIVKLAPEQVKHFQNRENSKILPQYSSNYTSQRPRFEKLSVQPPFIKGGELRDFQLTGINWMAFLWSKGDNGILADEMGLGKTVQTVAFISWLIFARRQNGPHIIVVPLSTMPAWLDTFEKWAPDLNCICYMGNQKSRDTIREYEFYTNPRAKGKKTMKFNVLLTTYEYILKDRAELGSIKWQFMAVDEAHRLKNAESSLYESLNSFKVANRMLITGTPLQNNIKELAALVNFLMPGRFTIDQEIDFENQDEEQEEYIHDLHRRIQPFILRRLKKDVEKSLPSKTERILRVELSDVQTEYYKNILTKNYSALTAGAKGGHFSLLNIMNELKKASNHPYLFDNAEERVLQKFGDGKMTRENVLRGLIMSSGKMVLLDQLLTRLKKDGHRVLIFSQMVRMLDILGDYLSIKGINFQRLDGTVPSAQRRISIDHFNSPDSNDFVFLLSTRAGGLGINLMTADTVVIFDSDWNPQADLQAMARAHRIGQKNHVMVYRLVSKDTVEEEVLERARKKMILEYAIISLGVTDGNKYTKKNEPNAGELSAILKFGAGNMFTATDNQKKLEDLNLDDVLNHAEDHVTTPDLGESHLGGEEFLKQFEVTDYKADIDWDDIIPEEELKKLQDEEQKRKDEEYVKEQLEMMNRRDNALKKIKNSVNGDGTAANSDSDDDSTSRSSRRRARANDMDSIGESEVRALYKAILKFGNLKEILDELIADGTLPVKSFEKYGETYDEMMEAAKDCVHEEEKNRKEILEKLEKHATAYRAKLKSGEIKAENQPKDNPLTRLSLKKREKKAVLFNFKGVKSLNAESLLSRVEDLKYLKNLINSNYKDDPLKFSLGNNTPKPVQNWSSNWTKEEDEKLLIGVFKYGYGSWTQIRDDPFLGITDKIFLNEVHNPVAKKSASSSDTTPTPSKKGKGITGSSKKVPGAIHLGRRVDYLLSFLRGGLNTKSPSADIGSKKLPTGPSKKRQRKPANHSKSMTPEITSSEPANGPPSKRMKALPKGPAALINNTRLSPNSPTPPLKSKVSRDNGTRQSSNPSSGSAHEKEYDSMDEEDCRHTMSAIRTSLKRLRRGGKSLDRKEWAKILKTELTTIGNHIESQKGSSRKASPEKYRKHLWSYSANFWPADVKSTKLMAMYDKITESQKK

Compound | Percent Effect [1] | Percent Effect [2] | Percent Effect [3] | Percent Effect [4] | Percent Effect (Trypanosoma cruzi) | Percent Effect [5] | Percent Effect [6] | Percent Effect (Homo sapiens) | Percent Effect [7] | Percent Effect [8] | Percent Effect [9]
O=C(CCc1ccc(Br)cc1F)NS(=O)(=O)c1ccc2c(c1)OCCO2 | -4.85% | -6.33% | 13.3% | 0.4% | -2.15% | 1.07% | 4.97% | 18.6% | -18.8% | -17.7% | -2.67%
CN(Cc1csc(-c2cccs2)n1)C(=O)CCn1ccccc1=O | -4.95% | 8% | -1.99% | 4.47% | -1.07% | 5.21% | 22.7% | 10.8% | 3.83% | 11.1% | -4.75%
CCc1nnc2n1CCN(C(=O)C(C)COCc1ccccc1)C2 (stereo not given) | -1.9% | 10.5% | 0.611% | -4.15% | 7.94% | -1.44% | 6.68% | -1.54% | 3.45% | 16.1% | -2.72%
CN(C)C(=O)c1ccc2c(c1)N(C)C(CC(=O)NCCC(C)(C)C)CO2 (stereo not given) | -3.89% | 9.72% | 3.96% | 13.4% | 5.73% | 22.1% | 14.4% | 2.35% | 3.16% | 10.3% | -5.3%
CSC(C)(C)CNC(=O)NC1CCN(C)CC1 | -2.43% | 5.33% | -2.46% | 7.43% | 3.21% | 15.6% | 0% | 21.1% | 4.92% | 6.17% | -2.97%
COc1ccc(S(=O)(=O)NCc2cccnc2N(C)C)cc1F | -1.87% | 20.2% | -8.9% | -2.51% | 2.74% | 6.08% | 4.18% | 21.9% | 8.37% | 24.1% | -5.49%
CC(C)C(C(=O)N1CCC(Nc2cccnn2)CC1)n1cncn1 (stereo not given) | -0.999% | -2.7% | -4.26% | 1.29% | -6.51% | 1.2% | 5.59% | 9.97% | 0.493% | -1.24% | -1.75%
Cc1nn(C)c(C)c1-c1cncc(C2CCN(S(C)(=O)=O)CC2)n1 | 0.332% | -2.67% | 22.7% | 4.44% | -1.77% | 2.1% | -3.96% | 25.6% | 3.19% | 3.85% | 0.849%
CN(Cc1ccc(C#N)cc1)Cc1noc(C(C)(C)C)n1 | -3.57% | 0% | -1.73% | 0.255% | -0.885% | 2.76% | 3% | 8.86% | -1.07% | -1.24% | 2.69%
Cn1cc(CN2C[C@@H]3COC[C@]3(COc3ccc(C#N)cn3)C2)cn1 | -0.614% | 5.48% | -2.34% | 6.07% | -1.98% | 1.2% | 11.4% | 13.4% | 8.33% | 11.1% | -0.913%
CC(C)n1ccnc1CN1CCCN(C(=O)CC2C=CCC2)CC1 (stereo not given) | -5.72% | -1.27% | 12.6% | -5.19% | -3.18% | -6.67% | 17.8% | 9.57% | -2.08% | -5.06% | -12.8%
Cc1noc(CCCC(=O)NC(C)c2ccccn2)n1 (stereo not given) | -1.78% | 18.4% | -1.11% | 2.7% | 3.01% | 2.68% | 6.52% | 3.32% | 10.3% | 21.9% | -13.2%
CN1CCCc2cc(NC(=O)N3CCOC(C(N)=O)C3)ccc21 (stereo not given) | 4.12% | 21.9% | 34.2% | 5.33% | 5.75% | -1.2% | 10.5% | 14.3% | 8.33% | 21% | -3.37%
OCCN1CCN(Cc2coc(-c3ccc(Cl)cc3)n2)CC1 | -2.69% | -2.6% | 3.9% | 4.43% | 3% | 4.27% | 1.35% | -6.89% | 0% | 7.32% | -3.24%
CN1CC2(COCCN(C(=O)c3ccco3)C2)OCC1=O (stereo not given) | -5.81% | 2.67% | -0.919% | -3.45% | -5.99% | -55.4% | 0.513% | -7.28% | -3.12% | -2.5% | -2.77%
COCCN(Cc1ccc(F)cc1Cl)C(=O)c1ccc(=O)[nH]n1 | -4.94% | 6.94% | -10.2% | 29.6% | 4.37% | 6.18% | 10.3% | -2.22% | 2.1% | 5.13% | -5.81%
COc1ccccc1CN(C)c1nccc(-c2cn(C)nc2C)n1 | -1.09% | 5.33% | 2.11% | 8.22% | 4.58% | 24% | 16% | 34.9% | 6.01% | 16.1% | -5.41%
CC(NC(=O)CSCC(=O)Nc1ccccc1)c1ccccc1 (stereo not given) | -1.97% | 2.63% | -2% | -3.2% | -0.654% | 1.08% | -0.761% | -13.7% | 3.45% | 3.7% | 8.03%
COCCn1nc(C(=O)N(C)Cc2cnn(C)c2)ccc1=O | -6.3% | 15.8% | -7.26% | -8.02% | 4.38% | -8.28% | 14.7% | 9.08% | 5.32% | -2.6% | -9.82%
COc1ccc(C2=CCN(C(=O)CN(C)CC(C)C#N)CC2)cc1 (stereo not given) | -8.6% | -12.7% | -4.45% | 7.49% | 10.5% | -6.84% | 0.901% | 10.5% | 7.39% | 13.9% | -8.15%
